Bioassay records (PubChem BioAssay)
A selection: hits, their analogues and other compounds. The true share with any hit is near 31%.
CYP2C19 inhib: blockers of cytochrome P450 2C19 activity – biochemical, luminescence, ADME assay, primary screen; CYP2C19 Supersomes, luciferin-H EGE luminescence, 30 min; P33261; actives 21% (n = 96,000); inhibition, % at 5 µM;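 active means CYP2C19 inhibition above a set limit at 5 µM in the primary screen, cut at about 50% in these data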;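 further: plate controls were negative control wells for no effect and 2.5 mM tranylcypromine positive control for full effect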
Target sequence (P33261 whole entry, looked up): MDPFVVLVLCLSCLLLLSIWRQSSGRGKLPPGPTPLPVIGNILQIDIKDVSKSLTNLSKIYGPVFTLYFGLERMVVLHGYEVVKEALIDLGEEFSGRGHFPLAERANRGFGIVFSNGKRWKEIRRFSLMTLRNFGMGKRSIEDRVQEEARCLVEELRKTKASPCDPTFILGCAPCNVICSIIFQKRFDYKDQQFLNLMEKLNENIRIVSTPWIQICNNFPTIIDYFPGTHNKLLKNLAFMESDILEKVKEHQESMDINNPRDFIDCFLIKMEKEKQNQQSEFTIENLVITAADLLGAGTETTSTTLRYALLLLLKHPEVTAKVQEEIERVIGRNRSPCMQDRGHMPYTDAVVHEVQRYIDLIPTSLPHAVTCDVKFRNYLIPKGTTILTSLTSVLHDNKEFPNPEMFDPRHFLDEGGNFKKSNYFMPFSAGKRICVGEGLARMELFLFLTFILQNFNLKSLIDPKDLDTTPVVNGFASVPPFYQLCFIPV
CYP2C9 activ: human CYP2C9 activators, primary screen, biochemical, luminescence. Cytochrome P450 2C9 (Homo sapiens), P11712. recombinant CYP2C9, luciferin-H conversion; stronger effect = higher value; factor 1 = untreated enzyme, 0 = blocked. activation factor at 5 µM. actives 1.4% (n = 96,000). AID 1024, 2008;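 active means activation factor of 2 or more for CYP2C9 at a 5 µM dose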;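 further: 0 = sulfaphenazole-blocked wells and 1 = vehicle-only wells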
CYP2C19 activ: human CYP2C19 activators, primary screen, biochemical, luminescence | 96,000 tested, under 10 active | recombinant CYP2C19, luciferin-H EGE luminescence; stronger effect = higher value; 0 = fully inhibited enzyme, 1 = untreated enzyme | Cytochrome P450 2C19 (Homo sapiens), P33261 | activation factor at 5 µM;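 active means activation factor of at least 2 at 5 µM in the primary screen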;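 further: 0 = wells with 2.5 mM tranylcypromine and 1 = vehicle-only wells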
CYP2C9 inh: blockers of cytochrome P450 2C9 activity – biochemical, luminescence, ADME assay, primary screen | P11712 | CYP2C9 Supersomes, luciferin-H conversion | inhibition, % at 5 µM | actives 20% (n = 96,000);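 active means blocking of liver enzyme CYP2C9 beyond about 50% at 5 µM, limit read from the data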
The depositor's hits bear a star.

SMILES	CYP2C19 inhib	CYP2C9 activ	CYP2C19 activ	CYP2C9 inh
COc1ccc(OC)c(CN2CCN(c3ccccc3OC)CC2)c1	77.9*	0.6	0.2	35.9
C=CCn1c(SCC(=O)N2CC(=O)Nc3ccccc32)nc2scc(-c3cccs3)c2c1=O	62.6*	0.2	0.4	83.0*
COCc1nnc(NC(=O)CCSc2ccccc2)s1	29.8	0.9	0.7	5.2
COC(=O)CSc1nc2sc(C)c(C)c2c(=O)n1C	22.1	0.7	0.8	35.0
CCNS(=O)(=O)c1ccc(NC(=O)Cn2nc(C(F)(F)F)cc2C)cc1	-16.8	0.4	1.2	56.6*
Clc1ccc(OCc2nnc(-c3ccccc3Br)o2)cc1	96.3*	0.9	0	14.1
CCS(=O)(=O)N1Cc2ccccc2CC1C(=O)OCC(=O)Nc1ccc(C)cc1 (stereo not given)	75.0*	0.5	0.3	46.3
O=C(CCC(=O)NC1CC1)Nc1nnc(C2CCCCC2)s1	-9.1	1.3	1.1	-25.2
CCN1CCc2c(C#N)c(N3CCOCC3)nc(NCc3ccccc3)c2C1	46.3	0.3	0.5	70.4*
O=C(Nc1ccc(Cl)c(Cl)c1)Oc1ccc(NC(=O)c2ccco2)cc1	-5.7	1.1	1.1	-12.6
COc1cc(OC)cc(-c2cc3nc(C)c(CCC(=O)NC(C)CCc4ccco4)c(C)n3n2)c1 (stereo not given)	49.7	0.5	0.5	46.0
COc1cc2c(cc1OC)CN(CC(=O)Nc1ccc3c(c1)OC(F)(F)O3)CC2	30.1	0.6	0.7	39.5
CCOc1ccc(S(=O)(=O)Nc2ccc(S(=O)(=O)N3CCCC3)cc2)cc1	84.6*	0.1	0.2	93.5*
COc1cc(CNCCc2ccccc2)ccc1OCc1ccc(Cl)nc1	67.9*	0.7	0.3	34.7
N=c1sccn1CC(=O)Nc1ccccc1Oc1ccccc1	23.1	0.9	0.8	6.6
Cc1nnc(NC(=O)CSc2nc(C(C)C)nc3ccccc23)s1	7.9	0.3	0.9	66.3*
COc1ccc(NC(=O)N2CCCc3ccccc32)cc1	68.7*	0.7	0.3	30.3
CC1Cc2ccccc2N1C(=O)Cc1cccs1 (stereo not given)	28.9	1.1	0.7	-6.5
Cc1cc(NC(=O)Cc2cccs2)nn1CC(=O)NCc1ccco1	0.7	1.1	1	-11.3
O=c1cc(CN2CCC3(CC2)OCCO3)c2c(ccc3ccccc32)o1	78.0*	0.7	0.2	25.7
Cc1ccccc1-c1cc(C(=O)Nc2sc(C(=O)OC(C)C)c(C)c2C#N)c2ccccc2n1	44.4	0.2	0.6	84.6*
O=C(CC1N=C2c3ccccc3N=C(SCc3ccc(F)cc3)N2C1=O)NCc1ccco1 (stereo not given)	11.6	0.7	0.9	32.5
COc1ccc(CCNC(=O)COc2ccc(S(=O)(=O)N3CCOCC3)cc2)cc1OC	14.9	0.5	0.9	50.3*
CCOC(=O)c1ccccc1NCN1C(=O)CSC1=O	-7.2	1.2	1.1	-18.8
CN(CC(O)CN)CC(O)CN1CCCCC1 (stereo not given)	-14.3	1.1	1.1	-5.1
SMILES	CYP2C19 inhib	CYP2C9 activ	CYP2C19 activ	CYP2C9 inh
COc1ccc(Cc2nn3c(-c4ccccc4Br)nnc3s2)cc1	90.1*	0.7	0.1	25.8
O=C(O)CN1C(=O)SC(Nc2ccc(Cl)cc2)C1=O (stereo not given)	15.9	1	0.8	0.0
COC(=O)C1=CNC=C(C(=O)OC)C1c1cccc(OC)c1	85.9*	0.2	0.1	79.3*
Cc1ccccc1-c1cc(-c2ccccc2O)n[nH]1	92.7*	0	0.1	96.1*
CC1(C)NC(=O)N(CCCOc2ccc3c(c2)CCC3)C1=O	90.1*	0.9	0.1	11.0
CCC1CCc2c(sc(NC(=O)CSc3nc(-c4ccco4)cc(C(F)(F)F)n3)c2C#N)C1 (stereo not given)	68.7*	0.1	0.3	88.6*
CCC(=O)N1CCc2cc(S(=O)(=O)CCC(=O)NCCc3ccccc3)ccc21	35.0	0.5	0.7	50.5*
COc1ccc(C(=O)NCCn2ccc3ccccc32)c(OC)c1	99.8*	1	0	4.9
COc1cc(Br)cc(-c2nc3c(c(=O)[nH]c(=O)n3Cc3ccccc3)n2C)c1O	23.2	0.7	0.8	29.0
COc1ccccc1CNC(=O)c1ccccc1NS(C)(=O)=O	33.0	0.3	0.7	74.9*
Cc1ccc(N2CCN(c3ccc(C)cc3)C2c2ccncc2)cc1	87.6*	0.3	0.1	70.9*
NC(=O)C1CCN(S(=O)(=O)c2cccc(C(=O)O)c2)CC1	-2.5	1	1	0.6
c1ccc(-c2ccc(OCCCn3cncn3)cc2)cc1	70.1*	0.3	0.3	71.4*
Cc1cc(C#N)c(C)n1-c1cc(S(=O)(=O)N2CCOCC2)ccc1N1CCCC1	33.3	0.3	0.7	73.3*
COc1ccc2c3c(cccc13)OCC2=O	51.3*	0.6	0.5	40.3
CCC(CCC(=O)Nc1ccc(S(N)(=O)=O)cc1)C(=O)O (stereo not given)	5.8	0.9	0.9	6.7
O=S(Cc1ccc(Br)cc1)Cc1nnc(SCc2ccc(Cl)cc2)n1-c1ccccc1 (stereo not given)	37.2	0.5	0.6	52.2*
CCCCC(c1nnnn1Cc1ccco1)N1CCN(C(=O)c2ccco2)CC1 (stereo not given)	85.3*	0.5	0.1	50.7*
Cc1nc2ccccn2c1C(=O)NCc1cccnc1	48.9	0.9	0.5	9.2
CCC(C)N1C(=O)C2C(C(=O)Nc3cccc(OC)c3)C3C=CC2(O3)C1C(=O)NC1CCCCC1C (stereo not given)	8.0	0.9	0.9	12.1
Cc1ccc2c(CN3CCC(C)CC3)cc(=O)oc2c1	100.2*	0.3	0	67.3*
O=C(CSc1nccn1-c1ccc(F)cc1)NCc1ccc2c(c1)OCO2	91.5*	0.2	0.1	80.5*
CN1CC(c2ccc(Cl)c(Cl)c2)[C@@]2(COc3ccccc3C2=O)[C@@]12C(=O)Nc1ccccc12 (stereo not given in full)	-2.5	0.2	1	77.3*
CC1CCc2c(nc3ncnn3c2N2CCN(c3ccccc3)CC2)C1 (stereo not given)	40.0	0.1	0.6	90.0*
FC(F)(F)c1cccc(NCc2cn3cccnc3n2)c1	25.2	1	0.7	0.5
SMILES	CYP2C19 inhib	CYP2C9 activ	CYP2C19 activ	CYP2C9 inh
O=C(COC(=O)C1CC1)Nc1ccc(Oc2ccccc2)cc1	29.4	1.1	0.7	-8.1
CC(C)NC(=O)c1onc(CSc2cccc(Cl)c2)c1C(=O)O	10.4	0.4	0.9	64.4*
O=C(O)Cn1nc(C(F)(F)F)c2c1CCC2	20.8	1.2	0.8	-19.8
CN(Cc1cc2ccccc2[nH]c1=O)C(=O)C1CCCCC1	4.7	1.2	1	-18.0
O=C1C(=C(O)c2ccccc2)C(=O)c2ccccc21	1.2	0.6	1	44.0
CCOC(=O)C1CCCN(c2c(NCCN3CCCCC3C)c(=O)c2=O)C1 (stereo not given)	-10.8	0.9	1.1	14.4
COc1ccc(-c2cc(C(=O)N3CCOCC3)c3cc(C)ccc3n2)cc1	33.4	0.4	0.7	59.2*
O=c1[nH]c2ccccc2n1C1CCCCC1	15.0	1.1	0.8	-10.1
